From PubChem
Only some compounds are listed: those with a hit (about 14% of all), similar ones and a draw of the others.
FBPA Giardia inh: blocks Giardia fructose-bisphosphate aldolase activity | purified Giardia FBPA | AID 2451 | actives 0.71% (n = 290,000) | Potency, µM (top dose mostly 59.6 µM), without a hit: top-dose activity, negative = inhibition, actives largely listed as inhibitors; note: potency is the fitted concentration of half-maximal effect; nearly all actives have a fitted effect of over 55% in size
Target sequence (A8B2U2 whole entry, looked up): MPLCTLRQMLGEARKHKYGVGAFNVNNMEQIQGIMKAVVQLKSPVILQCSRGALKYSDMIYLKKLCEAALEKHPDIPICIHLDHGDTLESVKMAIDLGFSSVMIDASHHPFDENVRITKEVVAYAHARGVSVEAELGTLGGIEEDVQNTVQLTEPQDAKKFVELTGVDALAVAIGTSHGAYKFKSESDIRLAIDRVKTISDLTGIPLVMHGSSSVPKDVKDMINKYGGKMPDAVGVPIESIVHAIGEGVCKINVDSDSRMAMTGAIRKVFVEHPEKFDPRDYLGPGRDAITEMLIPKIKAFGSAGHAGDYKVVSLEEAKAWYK
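Giardia FBPA (40 nM reagent) was preincubated 10 min at RT with compound (up to 57.5 uM final), then substrate plus GAPDH/TPI/NAD/arsenate coupling system with diaphorase/resazurin was added; resorufin fluorescence (525/598 nm) was read after 20 min.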
Pf growth 96h: P. falciparum growth inhibition at 96 hour, primary screen for plastid delayed-death inhibitors. P. falciparum luciferase reporter growth, 96 h. Potency, µM (doses to about 28.7 µM), for inactives: top-dose activity change, negative = inhibition, usual class: inhibitors. actives 6.9% (n = 320,000). AID 504834; note: potency is the fitted concentration of half-maximal effect
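Cell-based qHTS: luciferase-tagged P. falciparum in erythrocytes (2% hematocrit, 0.05% parasitemia final) incubated with compounds for 96 hours, 37 C, 5% CO2; luciferase detection reagent then added and luminescence measured.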
Pf growth 48h: inhibits P. falciparum growth in the first generation, 48 h; P. falciparum luciferase growth in erythrocytes, 48 h; Potency, µM (series often up to 28.7 µM), for the others: top-dose activity change, negative = inhibition, actives largely listed as inhibitors; actives 5.9% (n = 310,000); AID 504832; note: potency is the fitted concentration of half-maximal effect
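Luciferase-expressing P. falciparum in infected erythrocytes (2% hematocrit, 0.1% parasitemia final) in RPMI 1640/0.5% Albumax were exposed to compound for 48 hours at 37 C, 5% CO2; growth read as luminescence.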
HCMV antiviral: inhibitors of human cytomegalovirus; HFF cells, HCMV-luciferase reporter, 72 h; stronger effect = lower value; activity change, negative = inhibition, % at 57.5 µM; actives 4.5% (n = 410,000); in the data active = activity change below about -60%; inconclusive = no clear call, values can overlap the other calls; inactive = above about -39%
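Cell-based, HFFs, 1000 cells/well, 16 h 37C; cpds in DMSO + HCMV-luc, MOI 1 PFU/cell; 72 h 37C; OneGlo luminescence after 5 min RT; norm. to buffer vs Salinomycin 10uM.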
Sm TGR block: blocks Schistosoma mansoni thioredoxin glutathione reductase. Q962Y6. purified TGR, DTNB reduction, TNB absorbance 405 nm. Potency, µM (series often up to 114 µM), inactives show top-dose activity change, negative = inhibition, actives largely listed as inhibitors. actives 3% (n = 360,000). AID 485364; note: potency is the fitted concentration of half-maximal effect; nearly all actives have a fitted effect of over 60% in size
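First, TGR (20 nM dispensed) and NADPH were mixed with compound. Second, a 15 min room-temperature incubation followed. Third, further NADPH and then DTNB were added to start the reaction. Finally, TNB absorbance was monitored kinetically.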
An asterisk follows results filed as active; ? = inconclusive; . = not tested or not shown; ! = not active in a repeat; [ ] = remark or other dose. Unless noted, calls come from the whole dose curve; as a rule, active = well fitted curve in the direction sought with a large enough effect; inconclusive = small, poorly fitted or top-dose-only effect, or another doubt; inactive = no such curve, though single readings can be large; an effect the other way counts as inactive or inconclusive. % is set by controls: 0 for no effect and ±100 for the full control effect.

SMILES | FBPA Giardia inh | Pf growth 96h | Pf growth 48h | HCMV antiviral | Sm TGR block
CCN1N=C(c2ccccc2)Cn2c1nc1ccccc12 | -16% | 6.6µM* | . | 9 | 1%
COC(=O)c1[nH]c2cccc(Cl)c2c1NC(=O)CN1CCN(CCO)CC1 | -1% | 17% | -3% | 24 | -1%
COc1ccc(C(=O)N2CCN(c3ccccn3)CC2)cc1[N+](=O)[O-] | 5% | ? | -3% | -80* | 4%
Cc1ccc(C(=O)N/C(=C/c2ccco2)C(=O)N2CCC(C)CC2)cc1 | -16% | ? | ? | 9 | 50µM*
COc1ccc(-c2n(Cc3ccccc3)c3ccccc3[n+]2Cc2ccccc2)cc1 | -5% | ? | 0.37µM* | -98* | .
COc1ccccc1NS(=O)(=O)c1cc(NC(=O)c2ccccc2C)ccc1N1CCOCC1 | . | . | . | -14 | .
c1ccc(C(c2nnnn2Cc2ccco2)N2CCN(c3nc4ccccc4s3)CC2)cc1 (centres undefined) | -1% | . | ? | -24 | -17%
O=[N+]([O-])c1cc(C(F)(F)F)ccc1Sc1nccn1Cc1ccccc1 | -12% | 51% | -2% | -18 | -9%
COC(=O)c1ccc(CN(C)S(=O)(=O)c2cccs2)cc1 | 3% | 43% | 44% | 25 | -12%
COc1ccccc1COn1c(=O)c(-c2ccco2)[n+]([O-])c2ccccc21 | -13% | -4% | ? | ? | 14µM*
CC(C)CN1C(=O)/C(=C/c2cccs2)NC1=S | -10% | -21% | -19% | -63* | -10%
COc1ccc(S(=O)(=O)Nc2ccc3c(c2)C(=O)N([C@@H](C)CO)C[C@H](C)[C@H](CN(C)S(=O)(=O)c2ccc(F)cc2)O3)cc1 | . | . | . | -10 | .
CC(=O)c1ccc(NC(=O)C(C)n2nc(-c3ccccc3)ccc2=O)cc1 (centres undefined) | . | . | . | -8 | -5%
CN(C)c1ccc(N2C(=O)CSC2=S)cc1 | 1% | 5.2µM* | 8% | ? | -14%
COc1ccc(N2CCN(C(=O)c3ccc(C)c(NC(=O)c4ccco4)c3)CC2)cc1 | . | 29% | -23% | 12 | 1.8µM*
COC(=O)C1Cc2c([nH]c3ccccc23)C2CCC(=O)N12 (centres undefined) | . | . | . | -2 | .
Cc1cccc(-c2nc(CCNC(=O)c3ccco3)cs2)c1 | . | . | . | -68*! | 0%
CCOP(=O)(OCC)C(=Cc1cc(C(C)(C)C)c(O)c(C(C)(C)C)c1)P(=O)(OCC)OCC | 1% | . | . | . | .
Cn1ccnc1Sc1ccccc1[N+](=O)[O-] | -8% | ? | -22% | -35 | 0%
Cc1ccccc1C(=O)OCC(=O)Nc1cccc(S(=O)(=O)N2CCCCC2)c1 | . | . | . | -7 | .
Cc1ccc(NC(=S)NNc2ncc(C(F)(F)F)cc2Cl)c(C)c1 | 15% | ? | . | -37 | -5%
COc1ccc(CNC(=O)CCCC2=NS(=O)(=O)c3ccccc3N2)cc1 | . | 10µM* | 13% | -34 | 3%
Cc1ccccc1C(=O)Nc1cc(S(=O)(=O)N2CCCCC2)ccc1N1CCN(C)CC1 | 6% | 9.3µM* | ? | 68 | -8%
CCNC(=O)c1sc2cc(C)ccc2c1Cl | -4% | 13µM* | 37% | 24 | 0%
CC(C)CNC(=S)N1CCC(C(=O)c2ccc3c(c2)OCCO3)CC1 | -1% | 37% | -9% | -63* | .
SMILES | FBPA Giardia inh | Pf growth 96h | Pf growth 48h | HCMV antiviral | Sm TGR block
COC(=O)C1=C(C)N(Cc2ccccc2)C(=NCCCCO)N[C@H]1c1cccc(C(F)(F)F)c1 | 3% | ? | ? | 13 | 1%
O=C(O)CC1S/C(=N/N=C/C2CC=CCC2)NC1=O (centres undefined) | 3% | 5.9µM* | 4% | -23 | 71%
COC(=O)c1[nH]c2ccccc2c1NC(=O)CN1CCCCCC1 | 12% | ? | . | -8 | -3%
Cc1ccc([C@H]2C(C(=O)O)=CC[C@@H](c3ccc(C)cc3)N2S(=O)(=O)c2ccccc2C)cc1 | . | . | . | -11 | .
CC1CCC(NC(=O)CN2C(=O)NC(C)(C)C2=O)CC1 (centres undefined) | . | 5% | 18% | -23 | -1%
Cc1cccc2ccccc12 | . | . | . | -8 | .
COc1ccc(-c2nc3c(c(SCC(=O)Nc4cccc(O)c4)n2)Cc2c(CO)cnc(C)c2O3)cc1 | -8% | 4% | 9.3µM* | -63*! | -24%
CN(C)c1ccc(C(C[N+](=O)[O-])c2c(N)n(C)c(=O)n(C)c2=O)c(F)c1C#N (centres undefined) | -1% | -24% | 0% | . | -3%
CCN(Cc1ccncc1)C(=O)c1ccc(C)c(S(=O)(=O)N2CCCCC2)c1 | . | . | . | -19 | .
C=CCNC(=S)Nc1ccc2cn[nH]c2c1 | ? | 25% | 0% | -25 | 40µM*
O=c1cc(-c2ccccc2)nc(Sc2ccc([N+](=O)[O-])cc2[N+](=O)[O-])[nH]1 | . | . | . | -34 | .
COC(=O)C1=C(C)N(Cc2ccccc2)C(=NCC(C)C)N[C@H]1c1ccccc1 | 2% | 8.3µM* | ? | . | 1%
CCc1nnc(NC(=O)c2cccc(S(=O)(=O)N3CCN(c4ccccc4)CC3)c2)s1 | 0% | 10µM* | . | 11 | 13%[11.4 µM]
O=C(NCc1ccc(F)cc1F)Nc1cnccc1C(F)(F)F | 1% | -9% | -2% | -68* | -1%
O=C(NNc1c(Cl)cccc1Cl)c1c(F)cccc1Cl | -4% | ? | 7% | -7 | 14%
COCCn1c(SCC(=O)N2CC(C)OC(C)C2)nc2c([nH]c3ccccc32)c1=O (centres undefined) | 2% | ? | ? | -1 | 3%
O=C1NC(=S)S/C1=C/c1ccc(N2CCOCC2)o1 | ? | 28% | 9% | . | 3.5µM*
CC(C)c1ccc(NC(=O)CCC(=O)NCc2ccco2)cc1 | 8% | ? | 5% | -11 | -7%
COc1ccc(N/C=C2\C(=O)CCc3c2oc2cc(Cl)c(O)c(Cl)c32)cc1 | 0% | ? | -7% | -62* | 35µM*
COc1cccc(OCCn2cc(C(C)=O)c3ccccc32)c1 | -7% | ? | 9.3µM* | -18 | 1%
CN1CCN(CC(=O)N2N=C(c3cccs3)CC2c2ccco2)CC1 (centres undefined) | -2% | -17% | 1% | 0 | 3%
CCN1C(=O)CC(Sc2ccccc2C(=O)O)C1=O (centres undefined) | 2% | . | -81% | -17 | ?
CCOc1ccc(OCC)c(S(=O)(=O)NCCOC23CC4CC(CC(C4)C2)C3)c1 | 2% | 9% | ? | -73* | -2%
